Bioassay records deposited in PubChem BioAssay by The Scripps Research Institute Molecular Screening Center.
MITF inh = MITF inhibitors, primary screen, biochemical, AlphaScreen, human; 0.91% of 650,000 active; inhibition, % at 2.6 µM; AID 1259374, 2018; Microphthalmia-associated transcription factor (Homo sapiens), O75030; AlphaScreen MITF homodimerization, bead proximity signal; in the data active = inhibition above about 50%
GPR151 ag = activators of human GPR151, primary screen, cell-based, PathHunter beta-arrestin, luminescence; activation, % at 11.2 µM; PathHunter beta-arrestin GPR151 cells; 1% of 650,000 active; G-protein coupled receptor 151 (Homo sapiens), Q8TDV0; in the data active = activation above about 4.9%
Target sequence (Q8TDV0 whole entry, looked up): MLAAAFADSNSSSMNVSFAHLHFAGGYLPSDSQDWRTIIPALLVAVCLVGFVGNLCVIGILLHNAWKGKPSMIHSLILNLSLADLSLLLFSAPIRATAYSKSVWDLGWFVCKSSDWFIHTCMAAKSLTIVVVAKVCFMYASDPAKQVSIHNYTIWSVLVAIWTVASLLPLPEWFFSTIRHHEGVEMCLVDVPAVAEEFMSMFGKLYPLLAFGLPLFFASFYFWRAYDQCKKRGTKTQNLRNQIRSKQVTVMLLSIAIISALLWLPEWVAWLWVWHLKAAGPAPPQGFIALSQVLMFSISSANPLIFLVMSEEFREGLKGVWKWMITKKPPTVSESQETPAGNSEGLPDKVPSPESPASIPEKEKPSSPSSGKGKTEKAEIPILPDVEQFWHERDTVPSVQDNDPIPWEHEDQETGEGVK
FBW7 activator = FBW7 E3 ligase activators, primary screen, biochemical, AlphaScreen, human | AID 1259310, 2017 | AlphaScreen FBW7–phospho-cyclin E peptide binding, activator screen | normalized activity (activation), % at 26.1 µM | 0.13% of 650,000 active | F-box/WD repeat-containing protein 7 (Homo sapiens), Q969H0; in the data active = normalized activity above about 1.9%;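 note: purified mutant Fbw7 with reduced substrate affinity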
TEAD-YAP block = TEAD-YAP interaction inhibition, primary screen, TEAD-YAP interaction inhibitor project, luminescence, HEK-TIYL cells; TEAD-Gal4/YAP UAS-luciferase luminescence; AID 1259422, 2018; 1.4% of 640,000 active; inhibition, % at 9.12 µM; in the data active = inhibition above about 32%
GPR151 confirm = GPR151 activators, triplicate retest, confirmation, cell-based, PathHunter beta-arrestin, luminescence; shares compounds with GPR151 ag; GPR151 PathHunter beta-arrestin cells, 90 min; % of EA-reagent control over plate median; activation, % at 11.2 µM; 6,700 tested, under 10 active;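 active = mean percent activation across replicates above the confirmation screen cutoff of 4.91%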
GPR119 ag = GPR119 activators in beta-arrestin cells, counter-screen for GPR151 activator project, cell-based, PathHunter beta-arrestin, luminescence, triplicate; AID 1508611, 2020; activation, % at 11.2 µM; shares compounds with GPR151 ag; 0.3% of 6,700 active; 90 min; 0 = compound-well median, 100 = enzyme-acceptor control;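 active = mean percent activation in the counterscreen above 29.09%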;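 note: counterscreen on off-target GPR119 to flag nonselective hits from the GPR151 activator screen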
Large screens that a line does not name were inactive (follow-up assays come after a bar, where shown). A selection: hits, their analogues and other compounds. The true share with any hit is near 3.5%.

C=CCn1c(SCC(=O)N2CC(=O)Nc3ccccc32)nnc1-c1ccccc1	none
CCOc1ccc(-c2nc(-c3ccncc3)no2)cc1OCC	GPR151 ag 4.9 | GPR151 confirm inactive | GPR119 ag inactive
O=[N+]([O-])c1ccc(OCCCN2CCCCCC2)cc1	none
COc1ccccc1NC(=O)c1ccccc1NC(=O)c1ccccc1	none
Cc1nc(NCC2CC2)sc1-c1ccn(-c2cccc(F)c2)n1	GPR151 ag 5.8 | GPR151 confirm inactive | GPR119 ag inactive
N#CC1=C(NC(=O)Cc2ccccc2[N+](=O)[O-])CCC1	none
CCC1CCCCN1C(=O)COC(=O)/C(C#N)=C/c1ccc2c(c1)OCO2 (centres undefined)	none
O=C(CCCN1C(=O)c2ccccc2C1=O)NCC(=O)N1CCOCCOCCOCCOCC1	none
Nc1nc2nonc2nc1NC1C2CC3CC(C2)CC1C3 (centres undefined)	none
O=C(CC1(O)C(=O)Nc2ccccc21)c1ccc([N+](=O)[O-])cc1 (centres undefined)	none
COc1ccc(-c2nc(NCCc3ccc(O)cc3)nc(OC)n2)cn1	GPR151 ag 5.9 | GPR151 confirm inactive | GPR119 ag inactive
CCC(=O)Oc1ccc(C(=O)NCc2ccccc2OC)cc1	none
COc1cc(S(=O)(=O)n2ccnc2)ccc1Br	GPR151 ag 5.7 | GPR151 confirm inactive | GPR119 ag inactive
Cc1ccc2nc(/C(C#N)=C\c3ccccc3OCC#N)[nH]c2c1	GPR151 ag 5.1 | GPR151 confirm inactive | GPR119 ag inactive
CCCNc1nc(Nc2ccc3ncccc3c2)nc2c1ncn2C(C)C	none
COc1cc(/C=N/Nc2nc3c(c(=O)n(C)c(=O)n3C)n2C)cc(OC)c1OC	none
O=C(Nc1ccccc1)N[C@H]1C[C@H]2C(=O)N3CCC[C@@H]3C(=O)N2C1	GPR151 ag 10 | GPR151 confirm inactive | GPR119 ag inactive
O=C1OC(/C=C\c2cccc([N+](=O)[O-])c2)=NC/1=C/c1ccccc1	none
Cc1ccc(-n2c(SCC(=O)Nc3nccs3)nnc2-c2ccccn2)c(C)c1	none
CSc1cccc([C@@H]2C[C@H]3CN(c4ccccc4)C(=O)[C@]34CCCN24)c1	none
Cc1ccccc1NC(=O)C1CCC(C)(C(=O)O)C1(C)C (centres undefined)	GPR151 ag 5.1 | GPR151 confirm inactive | GPR119 ag inactive
CC(C)CC1(C)NC(=O)N(Cc2nnc(-c3ccccc3Br)o2)C1=O (centres undefined)	GPR151 ag 7.0 | GPR151 confirm inactive | GPR119 ag inactive
CSc1cccc(NC(=O)CN(c2ccc3c(c2)OCO3)S(C)(=O)=O)c1	none
COc1ccc(CNC(=O)CSc2nnc3sc4ccccc4n23)cc1C(=O)O	GPR151 ag 5.5 | GPR151 confirm inactive | GPR119 ag inactive
CN(C)c1ccc(C(=NO)c2ccc(N(C)C)cc2)cc1	none
CCOC(=O)CN(c1ccccc1Cl)S(=O)(=O)c1ccc(F)cc1	GPR151 ag 22.7 | GPR151 confirm inactive | GPR119 ag inactive
O=C(O)C(=O)/C=C(\O)c1ccc(Cl)cc1	GPR151 ag 13.2 | GPR151 confirm inactive | GPR119 ag inactive
N#C/C(=C\c1ccc(O)cc1O)c1nc2ccccc2[nH]1	none
O=C(NCc1ccccc1Br)c1ccco1	GPR151 ag 6.1 | GPR151 confirm inactive | GPR119 ag inactive
COc1ccc(C(=O)NCC2CCC3(CCN(C(=O)CC(C)C)CC3)O2)cc1OC (centres undefined)	none
O=C(Cn1ncc2ccccc21)N1CCC(Cc2ccccc2)CC1	none
O=C(/C=C/c1ccc([N+](=O)[O-])cc1)Nc1ccccc1Cl	GPR151 ag 7.4 | GPR151 confirm inactive | GPR119 ag inactive
Nc1nc(-c2cccnc2)nc(-c2cccnc2)n1	none
Cc1csc(Sc2ccc([N+](=O)[O-])cc2C(=O)OC(C)C#N)n1 (centres undefined)	GPR151 ag 5.3 | GPR151 confirm inactive | GPR119 ag inactive
Cc1nc(N2CCCCC2C)c2c(C)c(C(=O)Nc3ccc4c(c3)OCO4)sc2n1 (centres undefined)	none
CC(=O)Nc1ccc(Nc2nc(-c3ccc(C(=O)NC4CC4)cc3)nc3nc[nH]c23)cc1	GPR151 ag 7.8 | GPR151 confirm inactive | GPR119 ag inactive
CN(C)c1ccc(C(=O)N2CCN(Cc3ccc4c(c3)OCO4)CC2)cc1	none
O=C(COc1ccccc1[N+](=O)[O-])N/N=C/c1ccccc1Cl	GPR151 ag 22.2 | GPR151 confirm inactive | GPR119 ag inactive
O=C(Nc1c(-c2cccs2)nc2ccc(Cl)cn12)c1ccc(Cl)cc1	none
O=C(N/N=C/c1cc(Br)c(Br)s1)c1ccncc1	none
O=S(=O)(Nc1ccccc1)c1ccc(NS(=O)(=O)c2c(F)cccc2F)cc1	GPR151 ag 5.2 | GPR151 confirm inactive | GPR119 ag inactive
Cc1nnc(SCCCn2c(N3CCOCC3)nc3c2c(=O)[nH]c(=O)n3C)s1	GPR151 ag 6.9 | GPR151 confirm inactive | GPR119 ag inactive
Cc1cc2c(nc1C)CCCCN2C[C@H](C)O/N=C/[C@@H](C)[C@H](OCc1ccccc1)C(C)C	none (no result: TEAD-YAP block)
COc1ccc(C2C=C(c3ccc(Cl)cc3)Nc3nc(CCCO)nn32)cc1 (centres undefined)	GPR151 ag 6.1 | GPR151 confirm inactive | GPR119 ag inactive
CCC(Sc1nc2nc(C)c(Cc3ccc(F)cc3Cl)c(C)n2n1)C(=O)Nc1ccccc1OC (centres undefined)	GPR151 ag 5.4 | GPR151 confirm inactive | GPR119 ag inactive
COc1ccc(C(=O)N2CCN(Cc3ccc(OC)c(OC)c3)CC2)cc1	none
